# Sampled rows, rich in hits. Any-hit rate of the full collection: about 27%.
# CYP2C19 inhib – blockers of cytochrome P450 2C19 activity – biochemical, luminescence, ADME assay, primary screen. P33261. CYP2C19 Supersomes, luciferin-H EGE luminescence, 30 min. inhibition, % at 5 µM. 96,000 tested, 21% active. AID 778, 2007;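 active = CYP2C19 inhibition above a set limit at 5 µM in the primary screen, cut at about 50% in these data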;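 note: plate controls were negative control wells for no effect and 2.5 mM tranylcypromine positive control for full effect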
# sEH inhibitor – soluble epoxide hydrolase inhibitors, primary screen, biochemical, human sEH. inhibition, % at 2 µM. AID 707, 2007. 91,000 tested, 0.34% active. Bifunctional epoxide hydrolase 2 (Homo sapiens), P34913. recombinant human sEH enzymatic activity assay; in the data active = inhibition above about 80%
# CYP2C9 inh – blockers of cytochrome P450 2C9 activity – biochemical, luminescence, ADME assay, primary screen; P11712; CYP2C9 Supersomes, luciferin-H conversion; inhibition, % at 5 µM; 96,000 tested, 20% active;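 active = blocking of liver enzyme CYP2C9 beyond about 50% at 5 µM, limit read from the data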
# Target sequence (P11712 whole entry, looked up): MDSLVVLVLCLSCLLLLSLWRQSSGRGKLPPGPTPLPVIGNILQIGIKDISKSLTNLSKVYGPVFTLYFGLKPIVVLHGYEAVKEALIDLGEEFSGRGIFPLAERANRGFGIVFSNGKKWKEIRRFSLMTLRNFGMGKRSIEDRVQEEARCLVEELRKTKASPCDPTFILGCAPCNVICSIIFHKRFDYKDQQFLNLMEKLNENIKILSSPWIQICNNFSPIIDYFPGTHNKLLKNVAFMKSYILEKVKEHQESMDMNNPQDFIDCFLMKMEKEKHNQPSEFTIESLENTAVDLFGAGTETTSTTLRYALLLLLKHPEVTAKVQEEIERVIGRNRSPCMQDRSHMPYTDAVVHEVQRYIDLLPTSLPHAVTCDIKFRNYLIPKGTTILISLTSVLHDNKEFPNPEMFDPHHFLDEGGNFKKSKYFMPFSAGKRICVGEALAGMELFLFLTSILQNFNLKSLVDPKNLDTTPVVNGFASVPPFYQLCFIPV
# CYP2C19 act – human CYP2C19 activators, primary screen, biochemical, luminescence; AID 1025, 2008; recombinant CYP2C19, luciferin-H EGE luminescence; stronger effect = higher value; 0 = fully inhibited enzyme, 1 = untreated enzyme; 96,000 tested, under 10 active; activation factor at 5 µM;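 active = activation factor of at least 2 at 5 µM in the primary screen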;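 note: 0 = wells with 2.5 mM tranylcypromine and 1 = vehicle-only wells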
# CYP2C9 activ – human CYP2C9 activators, primary screen, biochemical, luminescence | 96,000 tested, 1.4% active | recombinant CYP2C9, luciferin-H conversion; stronger effect = higher value; factor 1 = untreated enzyme, 0 = blocked | activation factor at 5 µM;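 active = activation factor of 2 or more for CYP2C9 at a 5 µM dose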;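 note: 0 = sulfaphenazole-blocked wells and 1 = vehicle-only wells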
# sEH activator – soluble epoxide hydrolase activators, primary screen, biochemical, human sEH. activation, % at 2 µM. purified human sEH enzymatic activity, activator screen. 91,000 tested, 0.04% active; in the data active = activation above about 37%
# Active calls of the source: *; · = no result shown.
SMILES,CYP2C19 inhib,sEH inhibitor,CYP2C9 inh,CYP2C19 act,CYP2C9 activ,sEH activator
Nc1ncnc2nc(SCc3ccccc3)[nH]c12,70*,-17,42,0.3,0.6,19
O=c1c2ccccc2oc2nc3ccn(Cc4ccncc4)c(=O)c3cc12,41,-7,59*,0.6,0.4,8
COc1cc(CNn2cn[nH]c2=S)cc(Cl)c1OCc1ccccc1,82*,8,23,0.2,0.8,-6
CCc1c(C(C)S(=O)(=O)c2ccc(C)cc2)[nH]c(=O)n1-c1ccc(C)cc1 (centres undefined),59*,-7,19,0.4,0.8,9
CCOC(=O)c1sc(N)c(C#N)c1COC(=O)CNC(=O)c1ccccc1,42,-3,73*,0.6,0.3,1
Clc1ccc(Cc2ccc(Cl)nn2)c(Cl)c1,73*,-9,21,0.3,0.8,6
O=C(NCc1ccccc1)c1c[nH]c2ccc(S(=O)(=O)Nc3ccc4c(c3)OCCO4)cc2c1=O,32,-4,89*,0.7,0.1,3
CCOc1ccc(N(CC(=O)Nc2nccs2)S(=O)(=O)c2c(C)noc2C)cc1,71*,1,64*,0.3,0.4,1
O=Cc1ccc(OCC(=O)NC(=O)NC2CCCCC2)cc1,46,0,16,0.5,0.8,1
Cc1ccc2c(CC(=O)Nc3nc(C)cs3)coc2c1,24,11,23,0.8,0.8,-10
OCCN(CCO)CC(O)COCCC12CC3CC(CC(C3)C1)C2 (centres undefined),18,-1,13,0.8,0.9,0
Cc1nc(C2CC(=O)OC23CCCCC3)cs1 (centres undefined),78*,·,18,0.2,0.8,·
CC1CN(C(=O)c2ccccc2Sc2ccccc2C#N)CC(C)O1 (centres undefined),22,-2,22,0.8,0.8,2
COc1cccc(NC(=O)c2ccc3snnc3c2)c1,·,15,·,·,·,-13
CCOc1ccc(OCC)c(NC(=O)CN(c2ccc(C)cc2)S(=O)(=O)c2c(C)noc2C)c1,42,0,92*,0.6,0.1,0
COc1ccc(-n2nnnc2-c2cnc3cc4c(cc3c2C)OCO4)cc1,31,-3,46,0.7,0.5,6
CSc1nc(-c2ccco2)nn1S(C)(=O)=O,-14,7,-26,1.1,1.3,-9
O=C(Nc1cccc(Cl)c1)c1ccncc1,68*,6,25,0.3,0.7,-8
COc1ccc(C(=O)Nc2cccc(C(C)=O)c2)cc1OC,41,·,9,0.6,0.9,·
CCSc1ncc(/C=N/Nc2ccc(Cl)cc2)n1C,29,3,23,0.7,0.8,-5
O=C(NCc1cccs1)[C@@H]1CSC2c3ccccc3C(=O)N21 (some centres undefined),75*,11,72*,0.2,0.3,-12
COC(=O)c1c(NC(=O)C2(C)Cc3ccccc3C(=O)O2)sc2c1CCCC2 (centres undefined),60*,-14,56*,0.4,0.4,14
O=C(COC(=O)C1CC1)c1c[nH]c2ccccc12,28,-3,-2,0.7,1,3
CCOc1cc(CNC(C)C)c(Cl)cc1OCC(=O)NCCc1ccccc1,77*,11,33,0.2,0.7,-10
N#Cc1c(N)nc(SCC(=O)NC2CCCCC2)c(C#N)c1-c1ccc(Cl)cc1,-5,·,-10,1.1,1.1,·

# From PubChem BioAssay
